The panel holds about 83,000 compounds, 20% with a hit somewhere; the sample as a whole holds those more often.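 Values shown are percent growth following 48 h exposure of cells in 96-well plates to a single concentration of compound; below 10 was considered active.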 Active and inactive are the calls of the source.
Columns and labels:
Assay in all cases: NCI-60 one-dose screen, 48 h (100 = growth as untreated, 0 = no growth, -100 = all killed)
Conditions in all cases: 10 µM
[1] = test system: T-47D breast
[2] = test system: BT-549 breast
[3] = test system: MDA-MB-435 melanoma
[4] = test system: SW-620 colon
[5] = test system: MCF7 breast
[6] = test system: HCT-116 colon
[7] = test system: HCC-2998 colon
[8] = test system: KM12 colon

Measured: growth

COc1cc(OC)cc(-c2n/c(=C\c3c(O)[nH]c4ccc(OC)cc34)cc3c2=Nc2ccccc2-3)c1
inactive: [1] 109% | [2] 92.3% | [3] 67.2% | [4] 46.9% | [6] 13.7% | [7] 22.2%
active: [5] -64.9% | [8] -49.8%

O=C(Nc1cccc(Cl)c1)Nc1cc2ncncc2cc1OCc1cccc(F)c1
inactive: [2] 44.8% | [4] 23.9% | [7] 35.7%
active: [1] -5.19% | [3] 0.458% | [5] 6.04% | [6] 8.63% | [8] 9.08%

O=C(NC1CCN(Cc2ccccc2)CC1)c1cc(-c2ccncc2)nc2ccc(Cl)cc12
active: [6] 9.97%
inactive: [1] 29.8% | [2] 35.4% | [3] 28% | [4] 23.5% | [5] 17.7% | [7] 44.4% | [8] 26.1%

Cc1cc(Nc2cccc(F)c2)nc(NCc2ccccc2)n1
inactive: [1] 15.6% | [2] 82% | [3] 23.2% | [4] 22.7% | [5] 15.1% | [6] 15.8% | [7] 26.9% | [8] 14.1%

O=S(=O)(O)C1(O)CCCCC1
inactive: [1] 85.7% | [2] 112% | [3] 89.2% | [4] 81.5% | [5] 78% | [6] 50.9% | [7] 110% | [8] 82.9%

Cc1ccc([P+](Cc2ccccc2)(c2ccccc2)c2ccccc2)cc1
active: [1] -3.45% | [2] -4.96% | [3] 2.32% | [5] 9.62% | [6] 4.1% | [8] 8.34%
inactive: [4] 24.4% | [7] 21.6%

CCOC(=O)c1c(Cl)c2c(n1Cc1cccc(OC)c1)-c1oncc1CC2
inactive: [1] 35.5% | [2] 21.7% | [4] 34.5% | [5] 15.2% | [6] 18.5% | [7] 39.8% | [8] 25.9%
active: [3] -28%

CCN(CC)CCOC(=O)c1ccc(NC(=O)Nc2cccc(Cl)c2)cc1
inactive: [1] 87.1% | [2] 92.9% | [3] 103% | [4] 104% | [5] 95% | [6] 95% | [7] 99.7% | [8] 98%

CC(=O)CS(C)(=O)=O
inactive: [1] 109% | [2] 109% | [3] 106% | [4] 102% | [5] 105% | [6] 107% | [7] 102% | [8] 114%

O=C(Nc1ccc(OS(=O)(=O)Cc2ccccc2)cc1)C12CC3CC(CC(C3)C1)C2
inactive: [1] 51.3% | [2] 71.2% | [3] 97.9% | [4] 25.3% | [5] 80.7% | [6] 63.9% | [7] 49.1% | [8] 42.4%

COc1ccc(N2CCN(c3nc(-c4ccccc4)c(C#N)c(=O)[nH]3)CC2)cc1
inactive: [1] 85.7% | [2] 93.6% | [3] 111% | [4] 113% | [5] 93.9% | [6] 89.9% | [7] 99.8% | [8] 96.8%

CCN(CC)CC(O)Cc1ccc(OC)cc1 (stereo not drawn)
inactive: [1] 104% | [2] 121% | [3] 102% | [4] 114% | [5] 111% | [6] 111% | [7] 111% | [8] 116%

Cc1cccc2c(Nc3ccc(NS(C)(=O)=O)cc3)c3ccc([N+](=O)[O-])cc3nc12
active: [1] 0.696% | [4] -43.5% | [5] 0.147% | [6] 5.63% | [7] -30.6% | [8] -46.6%
inactive: [2] 29.1% | [3] 33.2%

CCCC(C)c1ccc(OCCCCCCN2CCNCC2)cc1 (stereo not drawn)
inactive: [2] 76.5% | [3] 28.9% | [8] 15.1%
active: [1] -12.7% | [4] -16.6% | [5] -23.2% | [6] -6% | [7] -71.4%

COCCOC(=O)NC(=O)Nc1ccc(C(=O)c2ccc(Cl)cc2)cc1
active: [3] 6.97%
inactive: [1] 16.5% | [2] 37.8% | [4] 30.4% | [5] 19.5% | [6] 30.5% | [7] 47.3% | [8] 29%

C[n+]1c(/C=C/c2c[nH]c3ccccc23)ccc2ccccc21
inactive: [1] 12.1% | [2] 94.7% | [3] 60.3% | [4] 48.8% | [5] 19.4% | [6] 31% | [7] 75.6% | [8] 38.9%

Nc1ccc2c(c1)Cc1cc(N)c(Cl)cc1-2
inactive: [1] 54.3% | [2] 90.3% | [3] 94.3% | [4] 108% | [5] 42.6% | [6] 100% | [7] 103% | [8] 108%

Cc1ccc(-n2c(-c3cc4c([nH]c5ccccc54)c(-c4cccc(O)c4)n3)n[nH]c2=S)cc1
inactive: [1] 20.4% | [4] 10.5%
active: [2] -35.7% | [3] 1.24% | [5] 2.88% | [6] 3.29% | [7] -52.5% | [8] 5%

Cc1ncc([N+](=O)[O-])n1CCOc1ccc(C(=O)/C=C/c2ccc(C(F)(F)F)cc2)cc1
active: [6] -59%
inactive: [1] 51.6% | [2] 68.1% | [3] 83.1% | [4] 15.4% | [5] 12.7% | [7] 95.9% | [8] 14.5%

Cc1ccc(C)c2c1sc1nc3n[nH]c(N)c3c(=N)n12
inactive: [1] 94.1% | [2] 114% | [3] 105% | [4] 107% | [5] 103% | [6] 101% | [7] 109% | [8] 104%

C=C[C@]1(C)C=C2C(=O)[C@@]3(O)OC(=O)[C@@]4(CCCC(C)(C)[C@H]34)[C@@]2(O)CC1
active: [1] -52.8% | [2] -93.7% | [3] -90.6% | [4] -42% | [5] 0.55% | [6] -93.4% | [7] -91.3% | [8] 8.33%

CC(=O)c1c(O)cc2c3c1OC(C)(C)C1CCC(C)(CC31)O2 (stereo not drawn)
inactive: [1] 66.4% | [2] 90.8% | [3] 104% | [4] 107% | [5] 119% | [6] 86.8% | [7] 115% | [8] 94.8%

COc1ccc2nc(-c3ccccc3)cc(C(C)=O)c2c1
inactive: [1] 69.5% | [2] 93.6% | [3] 98% | [4] 99.9% | [5] 72.6% | [6] 91.2% | [7] 107% | [8] 103%

C/C=C\COc1cc(C)c(Cl)cc1Cl
inactive: [1] 105% | [2] 126% | [3] 98% | [4] 96.2% | [5] 98.4% | [6] 110% | [7] 118% | [8] 109%

C[N+]1=C(/C=C/c2ccc(I)cc2)C(C)(C)c2ccccc21
inactive: [1] 89.3% | [2] 93% | [3] 75.7% | [4] 51.5% | [5] 87.7% | [6] 87.2% | [7] 103% | [8] 88.9%

Cc1nc(Nc2nc3ccccc3o2)nc(-c2cccc([N+](=O)[O-])c2)c1C(=O)Nc1ccc(F)c(Cl)c1
active: [1] 5.31% | [3] 8.91% | [4] 9.75% | [5] 3.7% | [6] 6.76% | [7] -25.6% | [8] -14.6%
inactive: [2] 19.4%

COCCNCC(O)Cn1c2ccc(Cl)cc2c2cc(Cl)ccc21 (stereo not drawn)
active: [1] -15.8% | [3] -83.1% | [4] 2.98% | [5] -64.8% | [6] -5.18% | [7] -30.1%
inactive: [2] 11.2% | [8] 10.9%

COc1ccc(C2C=C(c3ccc(OC)c(OC)c3)N=C3SC=CN32)c(Br)c1 (stereo not drawn)
inactive: [1] 54.7% | [2] 62.5% | [4] 13.4% | [5] 12.7% | [7] 95% | [8] 31.5%
active: [3] 5.29% | [6] -78.2%

COc1cc(OC)cc(-c2ccc(-c3ccc(C(=N)N)cn3)o2)c1
active: [1] -56.9% | [2] -3.57% | [3] -63.6% | [4] -90.3% | [5] -66.2% | [6] -86.5% | [7] -87.4% | [8] -11.2%

COc1ccc(Nc2ccnc(N3CCN(c4ccnc5cc(Cl)ccc45)CC3)n2)cc1
inactive: [7] 15.8%
active: [1] -7.73% | [2] -11.5% | [3] -4.38% | [4] 7.57% | [5] 2.5% | [6] 0.434% | [8] 2.49%

CCN(Cc1ccccc1)C1CCN(Cc2cc(Br)ccc2O)CC1
active: [7] 2.04%
inactive: [1] 44.3% | [2] 80.6% | [3] 52.1% | [4] 63.7% | [5] 46.5% | [6] 38.7% | [8] 51.3%

Source: PubChem BioAssay (NCI)
